Results reported in PubChem BioAssay (NCATS).
Results filed as inconclusive are left out. Calls of active or inactive are those of the source. Unless noted, calls follow the shape of the full dose curve.

How the values were obtained:
[1] = qHTS drug screen for cell cycle checkpoint inhibitors in PARPi-resistant BRCA-mutant ovarian cancer cell lines. (AID 1963452); conditions: PEO1/OlaR viability, CellTiter-Glo luminescence, 96 h, stronger effect = lower value
Method in brief: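 PEO1, PEO4 and PEO1/OlaR ovarian cancer cells, 600 per well, exposed 96 h at 37C to a dilution series. Viability read by CellTiter-Glo luminescence, normalized to DMSO and empty wells; activity summarized as Z-AUC.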

[2] = Dual reporter qHTS for antagonist of Pregnane X Receptor (hPXR) against the NCATS DSHEA and TCM libraries: Fluorescence Readout (AID 1920061; active = well fitted curve in the direction sought with a large enough effect; also: 0% is about no effect); conditions: PXR dual reporter cells, antagonist mode; series mostly up to 40 µM
Method in brief: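 In antagonist mode, 2 uM rifampicin was added to hPXR-Luc HepG2 cells alongside test substances, incubated 24 h at 37 C; luminescence gave reporter activity, and CellTiter-Fluor fluorescence (405/540 nm) gave viability.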

[3] = qHTS for identification of novel therapeutic agents for treatment of microphthalmiaassociated transcription factor (MiT) renal cell carcinoma (RCC) (AID 1963991); conditions: CellTiter-Glo, 48 h, stronger effect = lower value
Method in brief: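 Curves over 11 concentrations were fitted to CellTiter-Glo luminescence, scaled between empty wells (0%) and DMSO (100%) viability. Cells were UOK109, UOK124 and UOK145 TFE3-fusion RCC lines at 500/well, exposed 48 hours at 37 C.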

[4] = measured here: PEO1 parental Z-AUC

## O=C(Nc1cccc(C(F)(F)F)c1)Nc1cc(S(=O)(=O)NC2CC2)ccc1-c1ccsc1
[1]
  Z-AUC: -0.117 (inactive)
[1]; [4]
  Z-AUC: -0.289
[1]; measured here: PEO4 Z-AUC
  Z-AUC: -0.479

## OC[C@H]1O[C@@H](OCCc2ccc(O)cc2)[C@H](O)[C@@H](O)[C@H]1O
[2]
  outcome: inactive
[3]; TFE3-RCC UOK109 viability, measured here: UOK109 Z-AUC
  z-score: 0.167
[3]; TFE3-RCC viability, measured here: UOK124 Z-AUC
  z-score: 0.0834
[3]; TFE3-RCC viability, measured here: UOK145 Z-AUC
  z-score: -0.171

## CC(C)(F)C[C@H](N[C@@H](c1ccc(-c2ccc(S(C)(=O)=O)cc2)cc1)C(F)(F)F)C(=O)NC1(C#N)CC1
[1]
  Z-AUC: -0.727 (inactive)
[1]; [4]
  Z-AUC: 1.36
[1]; measured here: PEO4 Z-AUC
  Z-AUC: 0.322

## CC1(COc2ccc3c(c2)ncn3-c2ccc3cccc(N4CCC(N)CC4)c3n2)COC1
[1]
  Z-AUC: 0.496 (inactive)
[1]; [4]
  Z-AUC: -0.0934
[1]; measured here: PEO4 Z-AUC
  Z-AUC: -0.193

## CCC(=O)NCC[C@@H]1CCc2ccc3c(c21)CCO3
[1]
  Z-AUC: -0.993 (inactive)
[1]; [4]
  Z-AUC: 1.01
[1]; measured here: PEO4 Z-AUC
  Z-AUC: 0.501

## Fc1ccc(CNc2ncnc3ccc(F)cc23)cc1
[1]
  Z-AUC: -0.894 (inactive)
[1]; [4]
  Z-AUC: -1.29
[1]; measured here: PEO4 Z-AUC
  Z-AUC: -1.17

## CCOc1ccccc1N=Nc1c(C)[nH]n(-c2nc(-c3ccccc3)cs2)c1=O
[1]
  Z-AUC: 1.3 (inactive)
[1]; [4]
  Z-AUC: 1.25
[1]; measured here: PEO4 Z-AUC
  Z-AUC: 1.22

## COC(=O)[C@H](c1ccccc1Cl)N1CCc2sccc2C1
[1]
  Z-AUC: 1.43 (inactive)
[1]; [4]
  Z-AUC: 1.15
[1]; measured here: PEO4 Z-AUC
  Z-AUC: 0.952

## O=C(Nc1ccc(OC(F)(F)F)cc1)c1sccc1NCc1ccnc2ccccc12
[1]
  Z-AUC: 0.246 (inactive)
[1]; [4]
  Z-AUC: -0.378
[1]; measured here: PEO4 Z-AUC
  Z-AUC: -0.233

## CN1N=C(N)c2cn([C@@H]3O[C@H](COP(=O)(O)O)[C@@H](O)[C@@H]3O)c3ncnc1c23
[1]
  Z-AUC: -0.375 (inactive)
[1]; [4]
  Z-AUC: -0.488
[1]; measured here: PEO4 Z-AUC
  Z-AUC: -0.707

## Cn1cnc(-c2cc3nccc(Oc4ccc(NC(=S)NC(=O)Cc5ccccc5)cc4F)c3s2)c1
[1]
  Z-AUC: -0.0485 (inactive)
[1]; [4]
  Z-AUC: 0.327
[1]; measured here: PEO4 Z-AUC
  Z-AUC: 0.301

## CC(C)[C@H](O)C(=O)N[C@@H](C)C(=O)N[C@@H]1C(=O)N(C)CCc2ccccc21
[1]
  Z-AUC: -0.413 (inactive)
[1]; [4]
  Z-AUC: -0.342
[1]; measured here: PEO4 Z-AUC
  Z-AUC: -0.336

## CCCCCCCCCCCCCCCC(=O)O[C@H]1[C@@H](O)[C@@H](O)[C@@H]([C@H](NC(=O)[C@@H]2C[C@@H](CCC)CN2C)[C@H](C)Cl)O[C@@H]1SC
[1]
  Z-AUC: 1.31 (inactive)
[1]; [4]
  Z-AUC: 0.604
[1]; measured here: PEO4 Z-AUC
  Z-AUC: 0.552

## CC(C)Oc1cc(Nc2nc(N[C@@H](C)c3ccc(F)cn3)ncc2Cl)[nH]n1
[1]
  Z-AUC: -1.59 (inactive)
[1]; [4]
  Z-AUC: -1.36
[1]; measured here: PEO4 Z-AUC
  Z-AUC: -0.661

## C[C@@H](NC(=O)c1ncnc(N)c1Cl)c1ncc(C(=O)Nc2cc(C(F)(F)F)c(Cl)cn2)s1
[1]
  Z-AUC: 0.509 (inactive)
[1]; [4]
  Z-AUC: 0.52
[1]; measured here: PEO4 Z-AUC
  Z-AUC: 0.658

## CO[C@@H]1C(N(C)C(=O)c2ccccc2)C[C@H]2O[C@]1(C)n1c3ccccc3c3c4c(c5c6ccccc6n2c5c31)C(=O)NC4=O (some centres undefined)
[1]
  Z-AUC: 0.0475 (inactive)
[1]; [4]
  Z-AUC: 0.0888
[1]; measured here: PEO4 Z-AUC
  Z-AUC: -0.413

## CC[C@@H]([C@H](C)O)n1ncn(-c2ccc(N3CCN(c4ccc(OCC5CO[C@@](Cn6cncn6)(c6ccc(F)cc6F)C5)cc4)CC3)cc2)c1=O (some centres undefined)
[1]
  Z-AUC: 0.357 (inactive)
[1]; [4]
  Z-AUC: -0.0959
[1]; measured here: PEO4 Z-AUC
  Z-AUC: -0.133

## c1cc(OCCN2CCCCC2)cc(-c2n[nH]c3ccc(-c4ncn[nH]4)cc23)c1
[1]
  Z-AUC: -0.663 (inactive)
[1]; [4]
  Z-AUC: -0.209
[1]; measured here: PEO4 Z-AUC
  Z-AUC: -0.626

## COc1cc(Nc2nc3ccccc3nc2NS(=O)(=O)c2ccc(NC(=O)c3ccc(C)c(OC)c3)cc2)cc(OC)c1
[1]
  Z-AUC: -0.848 (inactive)
[1]; [4]
  Z-AUC: -0.462
[1]; measured here: PEO4 Z-AUC
  Z-AUC: -0.582

## CN(C)c1ccccc1CN1CCCN(Cc2ccccc2N(C)C)C1c1ccncc1
[1]
  Z-AUC: -0.339 (inactive)
[1]; [4]
  Z-AUC: 0.0487
[1]; measured here: PEO4 Z-AUC
  Z-AUC: -0.169

## CN1CCN(c2cccc(Nc3nc4c(-c5ccc(S(C)(=O)=O)cc5)cccn4n3)c2)CC1
[1]
  Z-AUC: 0.515 (inactive)
[1]; [4]
  Z-AUC: 0.358
[1]; measured here: PEO4 Z-AUC
  Z-AUC: 0.131

## CC1=C[C@@H]2[C@@H]([C@@H](O)C[C@@]3(C)[C@H]2C[C@@H](C)[C@]3(O)C(=O)CO)[C@@]2(C)Cc3cnn(-c4ccccc4)c3C=C12
[1]
  Z-AUC: -1.56 (inactive)
[1]; [4]
  Z-AUC: -0.109
[1]; measured here: PEO4 Z-AUC
  Z-AUC: -1.25

## O=C(O)CCC=CCC[C@@H]1[C@H](N2CCCCC2)[C@@H](O)C[C@@H]1OCc1ccc(-c2ccccc2)cc1
[1]
  Z-AUC: 0.918 (inactive)
[1]; [4]
  Z-AUC: -0.0252
[1]; measured here: PEO4 Z-AUC
  Z-AUC: 0.219

## COC(=O)N1CCN(Cc2cccc(NC(=O)Nc3ccc(C)nc3)c2F)CC1
[1]
  Z-AUC: -0.162 (inactive)
[1]; [4]
  Z-AUC: -0.204
[1]; measured here: PEO4 Z-AUC
  Z-AUC: -0.622

## N#CC1(c2cccc(C(=O)Nc3cc(Oc4ccc5nc(NC(=O)C6CC6)sc5n4)ccc3F)c2Cl)CC1
[1]
  Z-AUC: -0.948 (inactive)
[1]; [4]
  Z-AUC: -1.21
[1]; measured here: PEO4 Z-AUC
  Z-AUC: -0.816

## CCN(CC)CCCCNc1nc2cc(Cl)c(Cl)cc2nc1-c1ccc(-c2cccs2)s1
[1]
  Z-AUC: 2.01 (inactive)
[1]; [4]
  Z-AUC: 0.897
[1]; measured here: PEO4 Z-AUC
  Z-AUC: 0.59

## OC1CCC(Nc2ncc3nc(Nc4c(F)cc(F)cc4F)n([C@@H]4CCOC4)c3n2)CC1 (some centres undefined)
[1]
  Z-AUC: 0.218 (inactive)
[1]; [4]
  Z-AUC: 0.89
[1]; measured here: PEO4 Z-AUC
  Z-AUC: 0.44

## CN1CCc2c(n(Cc3ccc(C(=O)NO)cc3)c3ccccc23)C1
[1]
  Z-AUC: 0.742 (inactive)
[1]; [4]
  Z-AUC: 0.892
[1]; measured here: PEO4 Z-AUC
  Z-AUC: 0.628

## CCCC1OC2C[C@@H]3[C@H]4CCC5=CC(=O)C=C[C@]5(C)[C@H]4C(O)C[C@]3(C)[C@]2(C(=O)CO)O1 (some centres undefined)
[1]
  Z-AUC: -0.0333 (inactive)
[1]; [4]
  Z-AUC: 0.534
[1]; measured here: PEO4 Z-AUC
  Z-AUC: -0.396

## COC1CCC(C(=O)c2ccc3nc4c(cc3c2)CCCO4)CC1 (centres undefined)
[1]
  Z-AUC: -0.16 (inactive)
[1]; [4]
  Z-AUC: -0.298
[1]; measured here: PEO4 Z-AUC
  Z-AUC: 0.0226

## COc1ccc(CCN(C)CCCOc2ccc(S(=O)(=O)c3[nH]c4ccccc4c3C(C)C)cc2)cc1OC
[1]
  Z-AUC: -0.498 (inactive)
[1]; [4]
  Z-AUC: 0.248
[1]; measured here: PEO4 Z-AUC
  Z-AUC: 0.439
